Screening results (PubChem BioAssay)
Shown are actives, neighbours in structure and some others; about 12% of the full set was active somewhere.
BAZ2B block = inhibitors of human BAZ2B bromodomain; AlphaScreen BAZ2B-H3K14Ac peptide displacement; Q9UIF8; Potency, µM (titrated, usually from 114 µM), actives largely listed as inhibitors; AID 504333; 4.4% of 360,000 active; further: nearly all actives have a fitted effect of over 60% in size
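AlphaScreen displacement: compounds (up to 110uM) incubated 30 min at room temperature with a preformed 50 nM BAZ2B/50 nM biotinylated H3K14Ac peptide complex in PBS pH 7.4 with Tween-20. Donor and acceptor beads at 10 ug/mL final added, 20 min light-protected before reading.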
JMJD2A Tudor inh = inhibitors of human JMJD2A Tudor domain | Potency, µM (highest dose often 114 µM), usual class: inhibitors | AID 504339 | 4.4% of 390,000 active | AlphaScreen JMJD2A-Tudor / H3K4me3 peptide binding; further: nearly all actives have a fitted effect of over 50% in size
G9a block = G9a (human) methyltransferase inhibition. G9a H3K9 monomethylation, AlphaScreen, 2 h. 8.8% of 350,000 active. Potency, µM (top dose mostly 102 µM), most hits filed as inhibitors; further: nearly all actives have a fitted effect of over 75% in size
Target sequence (Q96KQ7 913-1193 limits assumed): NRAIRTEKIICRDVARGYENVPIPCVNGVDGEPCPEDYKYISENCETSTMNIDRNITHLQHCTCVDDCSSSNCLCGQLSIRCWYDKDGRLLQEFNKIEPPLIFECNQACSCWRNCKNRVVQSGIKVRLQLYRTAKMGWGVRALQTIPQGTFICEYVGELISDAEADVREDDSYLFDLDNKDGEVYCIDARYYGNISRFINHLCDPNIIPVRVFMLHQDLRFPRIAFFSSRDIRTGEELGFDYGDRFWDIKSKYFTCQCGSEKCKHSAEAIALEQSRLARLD
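Compounds were preincubated with 20 nM G9a for 15 min, after which biotinylated H3K9 peptide (500 nM) and SAM (20 uM) started a 2 h room-temperature reaction. Monomethylated product was quantified by antibody-based AlphaScreen chemiluminescence.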
Sfp inh = blocks B. subtilis Sfp PPTase activity. Q9F4F7. Biochemical Sfp PPTase activity, qHTS. Potency, µM, hits mostly inhibitors. 3.5% of 310,000 active;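 further: the enzyme is Sfp with the accession as filed and its product quenches rhodamine fluorescence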
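Compounds were incubated with enzyme (final 15 nM) for 15 min at room temperature before substrate addition started the reaction. Fluorescence at 525 nm excitation, 598 nm emission was recorded immediately and after 30 minutes.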
HP1b chromo inh = blocks HP1-beta chromodomain binding to methylated histone tails | P83916 | AlphaScreen HP1-beta / biotin-H3K9me3 peptide binding | Potency, µM (titrated, usually from 114 µM), usual class: inhibitors | 0.56% of 390,000 active; further: nearly all actives have a fitted effect of over 70% in size
Target sequence (P83916 whole entry, looked up): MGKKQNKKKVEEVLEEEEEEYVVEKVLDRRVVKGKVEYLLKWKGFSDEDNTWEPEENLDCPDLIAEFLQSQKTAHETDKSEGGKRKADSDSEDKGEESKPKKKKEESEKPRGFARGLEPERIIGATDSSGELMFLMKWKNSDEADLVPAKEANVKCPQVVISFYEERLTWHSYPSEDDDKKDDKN
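HP1-beta protein (50 nM final) preincubated 30 min at room temperature with biotinylated H3(1-18)K9me3 peptide (50 nM) in PBS pH 7.4, 0.01% Tween-20, then compound added for 30 min. AlphaScreen streptavidin donor/nickel chelate acceptor beads (10 ug/mL final), 30 min dark, luminescence read.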
L3MBTL1 block = inhibitors of human L3MBTL1 | AlphaScreen L3MBTL1–H3K9me1 peptide binding | 0.66% of 230,000 active | Q9Y468 | Potency, µM (doses to about 57.1 µM), usual class: inhibitors; further: nearly all actives have a fitted effect of over 60% in size
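Read-out is AlphaScreen signal from streptavidin donor and nickel chelate acceptor beads (10 ug/mL final each) bridging L3MBTL1 (50 nM) and biotinylated K9-monomethylated H3(1-15) peptide (75 nM), after 30 min compound exposure at room temperature.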
Numbers stand for hits; . = inactive; ? = inconclusive; / = no result given; [ ] = remark or other dose. The call rests on the fitted dose curve; in most records, active means well fitted curve in the direction sought with a large enough effect; inconclusive means small, poorly fitted or top-dose-only effect, or another doubt; inactive means no such curve, though single readings can be large; an effect the other way counts as inactive or inconclusive.

SMILES	BAZ2B block	JMJD2A Tudor inh	G9a block	Sfp inh	HP1b chromo inh	L3MBTL1 block
COC(=O)C1(Cc2ccccc2)C2c3cc(C(=O)N4CCCC4)n(Cc4ccc(OC(F)(F)F)cc4)c3CC2CN1C(=O)c1ccccc1 (stereo not drawn)	/	/	/	.	/	/
COc1ccc(C(=O)NCCSc2c[nH]c3ccccc23)cc1OC	.	.	.	/	.	/
CC(C)(C)c1ccc(C(=O)Nc2ccc(N3CCOCC3)cc2)cc1	.	.	.[12.7 µM]	.	.	/
COc1ccc(NC(=O)c2ocnc2C)cc1OC	.	.	.	.	.	.
O=C(c1ccc(-c2cccc(C(F)(F)F)c2)o1)N1CCCCCCC1	.	.	50.1µM	/	.	.
CCN(CC)c1ccc(/C=N/N2CCN(Cc3ccccc3)CC2)c(O)c1	13µM	14µM	?	.	.	.
Cc1ccc(/C=c2\sc3n(c2=O)CN(c2cccc(Br)c2)CN=3)o1	?	?	?	20µM	.	.
Cc1ccc2[nH]c(=O)c(C(c3nnnn3CCc3ccccc3)N3CCOCC3)cc2c1 (stereo not drawn)	.	.	7.9µM	.	.	.
CCSc1nnc(NC(=O)/C=C/c2ccco2)s1	.	.	.	.	.	/
O=C1CCCC2=C1C(c1cccs1)Nc1ccc3ncccc3c12 (stereo not drawn)	.	.	.[12.7 µM]	.	.	.
CCOC(=O)N1CCN(C(=O)C2CCN(c3nnc(-n4cccc4)s3)CC2)CC1	.	.	.	.	.	.
O=C1C=C(c2ccc(Cl)c(C(F)(F)F)c2)C[C@@H](c2ccc(Cl)cc2)C1	.	.	.[2.33 µM]	/	.	.
Cc1ccc(S(=O)(=O)NC(C(=O)Oc2ccc3ccc(=O)oc3c2)c2ccccc2)cc1 (stereo not drawn)	.	.	7.9µM	.	.	.
CCCN(CCC)CCNC(=O)CN1C(=O)COc2ccc(S(=O)(=O)N3CCC(C)CC3)cc21	.	.	?	/	.	/
Cc1cc(N2C(=O)C(O)=C(C(=O)c3ccc(C)o3)C2c2cccc(Oc3ccccc3)c2)no1 (stereo not drawn)	.	35µM	/	.	.	/
COc1cccc(O)c1CN1CCCC(C(=O)c2cccc(C(F)(F)F)c2)C1 (stereo not drawn)	.	.	.	70.8µM	.	.
COc1cc(C2C(C(C)=O)=C(O)C(=O)N2Cc2ccccc2)ccc1O (stereo not drawn)	.	.	45µM	.	.	/
O=c1ccc2[n+]([O-])c3ccc(O)cc3oc-2c1	10µM	.	10µM	?	?	3.2µM
Cc1cccc(OCc2cc(=O)n3c4c(sc3n2)CCCC4)c1C	.	.	.	/	.	/
N#Cc1ccc(Oc2c(Cl)cncc2Cl)cc1	.	.	.	.	.	/
O=S(=O)(Nc1c(S(=O)(=O)c2ccccc2)c2nc3ccccc3nc2n1C1CCCCC1)c1ccccc1	.	.	.	.	.	?
Cc1ccc(-c2nc(C#N)c(NCc3cccc4c3OCO4)o2)cc1	?	?	10µM	.	?	.
CCOC(=O)C(=NCC1CCCO1)NNc1cc(Cl)ccc1Cl (stereo not drawn)	?	?	35µM	.	.	/
COc1ccc(NC(=O)Cn2c(=O)n(CCC(=O)NCc3ccccc3OC)c(=O)c3ccccc32)cc1Cl	.	.	.	/	.	/
O=C(Nc1nc(-c2ccccn2)cs1)c1cc2ccccc2o1	22µM	25µM	.	.	.	20µM
SMILES	BAZ2B block	JMJD2A Tudor inh	G9a block	Sfp inh	HP1b chromo inh	L3MBTL1 block
CC(=O)Nc1ccc(CN2CCCN(C)CC2)cc1	?	22µM	20µM	.	?	.
Cc1ccc(S(=O)(=O)N(C)c2ccc(OCC(=O)Nc3ccc(C(=O)N(C)C)cc3)cc2)cc1C	.	.	.	/	.	.
Cc1ccc(C)c(N2N=C(C(=O)Nc3ccccc3N3CCOCC3)CCC2=O)c1	?	.	.	/	.	.
COc1ccc2[nH]c(=O)c(CN(CCN3CCCC3)C(=O)Nc3ccccc3Cl)cc2c1	.	.	50µM	.	.	.
Cc1ccc(Oc2c(C(F)(F)F)oc3c(CN4CCC(C)CC4)c(O)ccc3c2=O)cc1	.	.	.	/	.	/
COC(=O)C(C)Sc1nnc2n(-c3cccc(C)c3)c(=O)c3c4c(sc3n12)CCCC4 (stereo not drawn)	.	.	25µM	.	.	.
CCCN(CCO)CCCc1ccccc1	?	2.8µM	?	?	?	/
Cc1ccc(S(=O)(=O)c2nc(N3CCOCC3)sc2Cl)cc1	.	.	6.31µM	50.1µM	.	.
COC(=O)c1ccc(NC(=O)CC2C(=O)N(c3cccc(OC)c3)C(=O)N2C(C)C)cc1 (stereo not drawn)	.	.	?	/	.	/
COc1ccc(C2c3sc(=O)[nH]c3SCC2C(N)=O)cc1 (stereo not drawn)	.	.[11.4 µM]	.	.	.	.
COc1ccc(CN(C(=O)/C=C/c2ccco2)C2CCS(=O)(=O)C2)cc1 (stereo not drawn)	50µM	?	50µM	14µM	.	.
Cc1cccc(NC(=O)CSc2nnc(-c3ccco3)c(-c3ccco3)n2)c1C	35µM	50µM	.[0.501 µM]	32µM	?	?
CC(C)Nc1nc(Cl)nc(NN(C)c2nc(N(C)C)nc(N(C)C)n2)n1	.	.	.	.	.	.
Cc1ccccc1-c1nc(CS(=O)CC(=O)NC2CCCC2)c(C)o1 (stereo not drawn)	.	.	79µM	.	.	/
O=C(COC(=O)C1CC1)NCc1ccccc1	.	.	.	/	.	.
COc1ccc(C(=O)COC(=O)CN2C(=O)C3C4CCC(C4)C3C2=O)cc1 (stereo not drawn)	.	50.1µM	.	.	.	/
Cc1ccc(-n2c(=O)c3c(c4cc(C)ccc4n3C)n(Cc3ccc(F)cc3)c2=O)cc1	.	.	.	/	.	/
CC(=O)N1N=C(c2ccc(C)o2)CC1c1cccc(F)c1 (stereo not drawn)	.	.	/	40µM	?	.
Fc1ccccc1/C=N/N1CCN(Cc2ccccc2Cl)CC1	50µM	50µM	.[0.501 µM]	?	.	.[2.29 µM]
